Hit rate of the full screen: of about 200,000 compounds, about 720 (0.36%) were called active. Roughly 8% stayed inconclusive and do not appear here. Calls follow the shape of the dose curve; as a rule, active = well fitted activation curve with a large enough effect; inconclusive = small, poorly fitted or top-dose-only effect, or effect the other way, or another doubt; inactive = flat fitted curve, though single readings scatter. Some of the results follow.
Target: Lysosomal alpha-glucosidase (Homo sapiens) (UniProt P10253)
Assay: qHTS Assay for Activators of Human alpha-Glucosidase as a Potential Chaperone Treatment of Pompe Disease; also: nearly all actives have a fitted effect of over 80% in size
Conditions: purified enzyme, 4-MU-alpha-glucoside fluorescence, 20 min; series mostly up to 76.9 µM
Outline: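 Fluorogenic assay, 4 nM enzyme, 400 uM 4-methylumbelliferyl-[…], pH 5.0 citrate/phosphate buffer with 0.005% Tween-20, compounds up to 77 uM, 20 min at room temperature. NaOH/glycine stop, Ex 365/Em 440 nm; AC50 from Hill fits.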
Potency is read from the fitted curve at half-maximal effect.

Potency, active:
N#Cc1c(C(F)(F)F)cc(-c2ccc(F)cc2)[nH]c1=O 35.5 µM
COc1cc(C2NC(=S)NC(c3ccccc3)=C2C(C)=O)cc(Br)c1OCC(N)=O (stereo not drawn) 28.2 µM
Cc1csc(NC(=O)c2ccccc2O)n1 39.8 µM
COc1ccc(-c2cn3cccnc3n2)cc1Br 35.5 µM
CCCCOc1ccccc1C1C(C(=O)OC)=CN(CC)C=C1C(=O)OC 35.5 µM
CC(C)c1cc(=O)oc2c3c4c(cc12)CCCN4CCC3 35.5 µM
Cc1ccccc1-n1c(=O)c(C#N)cc2c(=O)n3ccccc3nc21 35.5 µM
Cc1ccc(S(=O)(=O)NC(CC(C)C)C(=O)Oc2ccc3c4c(c(=O)oc3c2)CCC4)cc1 (stereo not drawn) 35.5 µM
O=S1(=O)CCN2C=C(Cl)C=C(Cl)C2=N1 35.5 µM
CC1C2=C(CC(C)(C)CC2=O)NC2=C1C(=O)CC(C)(C)C2 35.5 µM
Cc1ccc(-c2cc(-c3ccccc3Cl)c(C#N)c(N)n2)o1 28.2 µM
COC(=O)Nc1nnc(/C=C/c2ccccc2)s1 31.6 µM
O=c1oc2c(CN3CCOCC3)c(O)c(Cl)cc2c2c1CCCC2 31.6 µM
CCCc1cc(=O)oc2c(C)c(O)c(CN3CCCCC3)cc12 17.8 µM
CCC(C)NC(=O)CCC(=O)Nc1ccc2nc(N3CC(C)CC(C)C3)cc(C)c2c1 (stereo not drawn) 31.6 µM
COC(=O)C1=CN(C2CC2)C=C(C(=O)OC)C1c1ccccc1OC 35.5 µM
COC(=O)C1=CN(C(C)C)C=C(C(=O)OC)C1c1cccc(OC)c1 28.2 µM
Cc1cc(-c2nc3cccnc3s2)ccc1NS(=O)(=O)c1ccc2c(c1)OCCO2 35.5 µM
CC1=C(C#N)C(c2cccnc2)C2=C(CC(C)(C)CC2=O)N1 (stereo not drawn) 28.2 µM
CSc1nnc(-c2cccn(Cc3ccccc3)c2=O)o1 35.5 µM
COc1ccc(CCNC(=O)CSc2nc(-c3ccc(OC)c(OC)c3)ccc2C#N)cc1 28.2 µM
COCCN1C=C(C(=O)OC)C(c2ccccc2C(F)(F)F)C(C(=O)OC)=C1 35.5 µM
Nc1ccc2nc(-c3ccccc3)sc2c1 35.5 µM
CC1CCCN(CCCNC(=O)c2coc3nc4ccccc4nc23)C1 (stereo not drawn) 22.4 µM
O=C(c1cc2c(=O)n3ccccc3nc2s1)N1CCN(Cc2ccc3c(c2)OCO3)CC1 35.5 µM
CCOP(=O)(OCC)c1nc(/C=C/c2ccccc2)oc1NCc1ccc(OC)cc1 35.5 µM
COCCn1cc(C(=O)N2CCN(C)CC2)c2c3ccccc3n(C)c2c1=O 35.5 µM
CC(=O)Oc1cc2oc(=O)cc(C)c2cc1OC(C)=O 31.6 µM
CC(C)Nc1oc(-c2cccc3ccccc23)nc1C#N 35.5 µM
CC(=O)c1ccc(-c2nc3ccccc3n2C)o1 31.6 µM
COCCN(CCOC)Cc1c(O)ccc2c3c(c(=O)oc12)CCC3 35.5 µM
Fc1cccc(-n2c(-c3ccco3)nc3nc4ccccc4nc32)c1 6.31 µM
CCCCN(CC)CCCNC(=O)c1cc2cc3ccc(OC)cc3nc2o1 31.6 µM
Cc1cc(=O)n2cccc(O)c2n1 25.1 µM
CCOC(=O)c1oc2ccccc2c1NC(=O)COc1ccc(F)cc1 35.5 µM
CCOC(=O)C1=CN(CC2CCCO2)C=C(C(=O)OCC)C1c1ccccc1C(F)(F)F (stereo not drawn) 35.5 µM
COc1ccccc1C1CN(c2ccc(F)cc2F)N=C1c1cccs1 (stereo not drawn) 28.2 µM
O=c1c(-c2nnc(SCc3ccc(Cl)cc3)o2)cccn1Cc1ccccc1 39.8 µM
CSc1cnc2c(=O)n(C)c(=O)[nH]c2n1 35.5 µM
Oc1ccc(N=Cc2ccc(-c3cccs3)s2)cc1 31.6 µM
Cc1cc(=O)oc2c(CN3CCN(C)CC3)c(O)c(Cl)cc12 35.5 µM
COCCN1C=C(C(=O)OC)C(c2cc(Br)c(OC)c(OC)c2)C(C(=O)OC)=C1 35.5 µM
CCCCn1c(=O)[nH]c(=O)c2c(C(=O)OCC)cc(-c3cccs3)nc21 35.5 µM
Cc1cc(N2CCOCC2)nc2ccc(NC(=O)CCC(=O)N3CCCCC3)cc12 35.5 µM
CCN1CCN(Cc2c(O)c(Cl)cc3c(C)cc(=O)oc23)CC1 35.5 µM
CCCOc1ccc2cc(-c3ccccn3)c(=O)oc2c1 39.8 µM
O=c1oc2c(CN3CCOCC3)c(O)ccc2c2c1CCC2 25.1 µM
COCCn1c(=O)[nH]c(=O)c2c(C(F)(F)F)cc(-c3cccs3)nc21 28.2 µM
CCCC1(C)Nc2ccccc2-c2nc3ccccc3n21 (stereo not drawn) 31.6 µM
Fc1ccc(C2CC(c3cccs3)=NN2c2ccccc2)cc1 (stereo not drawn) 31.6 µM
Cc1cc(=O)oc2c(CN3CCC(C)CC3)c(O)c(Cl)cc12 35.5 µM
O=c1c(-c2nnc(SCc3ccc(Cl)c(Cl)c3)o2)cccn1Cc1ccccc1 35.5 µM
CN(C)C(=O)COc1ccc2cc(-c3ccccc3)c(=O)oc2c1 35.5 µM
COc1cccc(C2CN(c3ccc(F)cc3F)N=C2c2cccs2)c1OC (stereo not drawn) 39.8 µM
CCCOc1ccc(C2C(C(=O)OC)=CN(CCOC)C=C2C(=O)OC)cc1 35.5 µM
Cc1cc(=O)oc2c(CN3CCCCC3)c(O)c(Cl)cc12 31.6 µM
Fc1ccccc1N1CC(c2ccccc2)C(c2cccs2)=N1 (stereo not drawn) 35.5 µM
O=c1oc2cc(Oc3c([N+](=O)[O-])cc(C(F)(F)F)cc3[N+](=O)[O-])ccc2c2c1CCCC2 35.5 µM
CC(C)c1ccc2oc3nc(N)c(C(=O)O)cc3c(=O)c2c1 35.5 µM
CCCCCCc1cc2cc(S(=O)(=O)c3ccc(F)cc3)c(=O)oc2cc1O 31.6 µM
O=c1[nH]c(=O)n(Cc2ccccc2)c2nc(-c3ccco3)cc(C(F)(F)F)c12 31.6 µM
Nc1nc2nc(-c3ccc(F)cc3)cc(C(F)(F)F)n2n1 25.1 µM
COc1ccc(-c2cc(C(F)(F)F)n3nc(N)nc3n2)cc1 35.5 µM
CCCCC1(C)Nc2ccccc2-c2nc3ccccc3n21 (stereo not drawn) 35.5 µM
COc1ccccc1C1CN(c2ccccc2)N=C1c1cccs1 (stereo not drawn) 39.8 µM
Cc1nc2cc3ccccc3cc2c(=O)[nH]1 25.1 µM
CCCCCCc1cc2cc(C(N)=O)c(=N)oc2cc1O 31.6 µM
Nc1nc2nccc(-c3ccc(Cl)cc3)n2n1 22.4 µM
N#Cc1ccc2c(c1)nc1ccccn12 35.5 µM
C=CCNC(=O)c1c(N)n(-c2cccc(S(N)(=O)=O)c2)c2nc3ccccc3nc12 25.1 µM
CCCn1c(=O)c2c(C(=O)OCC)cc(-c3ccco3)nc2n(CCC)c1=O 35.5 µM
Fc1ccc(N2N=C(c3cccs3)CC2c2ccccc2)cc1 (stereo not drawn) 31.6 µM
CCCn1c(=O)[nH]c(=O)c2c(C(=O)OCC)cc(-c3cccs3)nc21 35.5 µM
CCCCCCc1cc2cc(C(=O)NCc3ccccc3)c(=N)oc2cc1O 35.5 µM
Cc1[nH]nc2c1-c1nc3ccccc3nc1C(C)(C)C2 28.2 µM
N#Cc1cc2ccccc2nc1N 39.8 µM
COc1ccc(-c2cc3ccc(OCc4nn[nH]n4)cc3oc2=O)cc1 35.5 µM
O=c1oc2c(CN3CCOCC3)c(O)ccc2c2c1CCCC2 35.5 µM
C=CCn1c(=O)c(C#N)cc2c(=O)n3ccccc3nc21 35.5 µM
COC(=O)c1nc2nc(-c3cccs3)cc(C(F)(F)F)n2n1 35.5 µM
CCOC(=O)c1nc2nc(-c3cccs3)cc(C(F)(F)F)n2n1 14.1 µM
CC1OC(Oc2ccc3ccc(=O)oc3c2-c2c(O)ccc3cc(Oc4ccc5ccc(=O)oc5c4)c(=O)oc23)C(O)C(O)C1O (stereo not drawn) 39.8 µM
Nc1nc2nc(-c3cccs3)cc(C(F)(F)F)n2n1 28.2 µM
Cc1cc(N2CCOCC2)nc2ccc(NC(=O)CCC(=O)N3CCCC(C)C3)cc12 (stereo not drawn) 39.8 µM
N#Cc1cc2c(=O)n3ccccc3nc2n(CCCN2CCOCC2)c1=O 35.5 µM
O=c1c(-c2nnc(SCc3ccc(Cl)cc3Cl)o2)cccn1Cc1ccccc1 35.5 µM
COc1ccc(-c2cc(=Nc3c(C)n(C)n(-c4ccccc4)c3=O)c3ccccc3o2)cc1 35.5 µM
COC(=O)C1=CN(C)C=C(C(=O)OC)C1c1ccsc1 35.5 µM
CCOc1ccc(C2C(C(=O)OC)=CN(CCOC)C=C2C(=O)OC)cc1 35.5 µM
Cc1cc(=O)oc2c(CN3CC(C)OC(C)C3)c(O)c(Cl)cc12 (stereo not drawn) 10 µM
Nc1nc2nc(-c3ccc(Cl)cc3)cc(C(F)(F)F)n2n1 31.6 µM
FC(F)(F)c1cc(-c2cccs2)nc2ncnn12 28.2 µM
Cc1cccn2c(=O)c3cc(C#N)c(=O)n(CCCN4CCOCC4)c3nc12 35.5 µM
COc1ccc2cc(/C=N/NC(=O)CN(c3ccccc3)S(=O)(=O)c3ccccc3)c(Cl)nc2c1 35.5 µM
COc1ccc2c(c1)c1ncn(Cc3ccco3)c(=O)c1n2C 35.5 µM
COCCCNC(=O)c1c(N)n(-c2cccc(S(N)(=O)=O)c2)c2nc3ccccc3nc12 35.5 µM
c1ccc2c(c1)NC1(CCCC1)n1c-2nc2ccccc21 31.6 µM
CCOC(=O)C1=CN(C)C=C(C(=O)OCC)C1c1ccsc1 31.6 µM

Reference: PubChem BioAssay AID2242 (National Center for Advancing Translational Sciences (NCATS), 2010)
